These results are taken from PubChem BioAssay (EPA / NIEHS).

A short description of assay [1]: TOX21_p53_BLA_p2_viability: Viability Assessment in the Tox21 HCT-116 p53 Agonism Beta-lactamase Assay, Phase 2 (AID 2283591).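 Further: compound exposure lasted 16 h at 37 °C; actives lower the ATP signal meaning cytotoxicity.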 In outline: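 HCT-116 p53-bla cells (4000/well) rested 5 h at 37C, then received compounds in DMSO (217-fold dilution) for 16 h at 37C, 5% CO2. After the CCF4 read, CellTiter-Glo was added; ATP luminescence was read after 30 min at room temperature.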

Assay [2] has as its target Cellular tumor antigen p53 (Homo sapiens) (UniProt P04637). Put plainly: TOX21_p53_BLA_p2_ratio: Tox21 HCT-116 p53 Agonism Beta-lactamase Assay, Ratio, Phase 2 (AID 2283592). In outline: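 Read-out is the blue/green (460/530 nm, 405 nm excitation) ratio after 2 h CCF4-AM loading, fitted as gain versus DMSO. Compounds, pinned at 217-fold dilution from DMSO stocks, stayed 16 h on HCT-116 beta-lactamase reporter cells seeded 5 h earlier.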

Assay [3] in a line: TOX21_p53_BLA_p3_viability: Viability Assessment in the Tox21 HCT-116 p53 Agonism Beta-lactamase Assay, Phase 3 (AID 2283593).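 Further: cells exposed to compound for 16 h before reading.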 In outline:
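HCT-116 cells (4000/well) rested 5 h at 37C, then got DMSO compounds by pin tool (217-fold dilution) for 16 h at 37C, 5% CO2. After the bla read, CellTiter-Glo was added and luminescence read at 30 min, room temperature.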

Assay [4] has as its target Cellular tumor antigen p53 (Homo sapiens) (UniProt P04637). Put plainly: TOX21_p53_BLA_p5_ratio: Tox21 HCT-116 p53 Agonism Beta-lactamase Assay, Ratio, Phase 5 (AID 2283599). In outline:
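HCT-116 cells carrying a p53-inducible beta-lactamase reporter were seeded at 4000 cells/well and dosed after 5 h with compound in DMSO (217-fold dilution). After 16 h at 37C, CCF4-AM substrate was added for 2 h, and the 460/530 nm emission ratio was scored as gain-of-signal versus DMSO.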

The nature of assay [5]: TOX21_p53_BLA_p5_viability: Viability Assessment in the Tox21 HCT-116 p53 Agonism Beta-lactamase Assay, Phase 5 (AID 2283600). In a few lines:
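Viability came from CellTiter-Glo ATP luminescence, read after 30 min at room temperature. Before this, HCT-116 p53-bla cells (4000/well) had 16 hours of compound exposure at 37C, with DMSO stocks diluted 217-fold on transfer.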

Assay [6] in a line: TOX21_p53_BLA_p4_viability: Viability Assessment in the Tox21 HCT-116 p53 Agonism Beta-lactamase Assay, Phase 4 (AID 2283597).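 Further: hits lower the luminescence signal meaning cytotoxicity.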 In a few lines:
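Cytotoxicity as reduced cellular ATP (CellTiter-Glo luminescence, 30 min room temperature), measured in the same wells following the CCF4 FRET p53 reading. Human HCT-116 cells received compounds in DMSO (217-fold dilution) for 16 h.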

Assay [7] addresses Cellular tumor antigen p53 (Homo sapiens) (UniProt P04637). Put plainly: TOX21_p53_BLA_p4_ratio: Tox21 HCT-116 p53 Agonism Beta-lactamase Assay, Ratio, Phase 4 (AID 2283601). In outline:
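HCT116 cells carrying an inducible beta-lactamase reporter were plated at 4000 cells/well, rested 5 h, then exposed to compounds in DMSO (217-fold dilution) for 16 h at 37C. CCF4-AM substrate was loaded 2 h at room temperature; 460/530 nm emission ratio scored gain-of-signal versus DMSO.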

Assay [8] in a line: CCTE_Harrill_HTTr_Viability_MCF7: CCTE's 6-hour Cell Viability Assessment for the High-Throughput Transcriptomics (HTTr) Platform, in MCF-7 cells cultured in DMEM + 10% fetal bovine serum, Harrill Lab (AID 2284010; active means hit-call score of the fitted dose curve at least 0.9, where 1 is the maximum; inactive means score below 0.9). In a few lines: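 Read-out is propidium iodide gain of signal by high-content imaging, reflecting membrane integrity loss. Measurements are taken 6 h after dosing, eight concentrations per chemical, with DMSO serving as baseline for bidirectional curve fitting.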

Assay [9] can be described thus: CCTE_Harrill_HTTr_Apoptosis_MCF7: CCTE's 6-hour Apoptosis Assessment for the High-Throughput Transcriptomics (HTTr) Platform, in MCF-7 cells cultured in DMEM + 10% fetal bovine serum, Harrill Lab (AID 2284011; active means hit-call score of the fitted dose curve at least 0.9, where 1 is the maximum; inactive means score below 0.9). In outline:
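High-content imaging of CellEvent Caspase 3/7 Green signal follows a six-hour exposure, with eight concentrations per chemical. MCF-7 cells grown in DMEM plus 10% fetal bovine serum; activity fitted in both directions against DMSO.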

Assay [10] in a line: CCTE_Harrill_HTTr_CellCount_MCF7: CCTE's Cell Proliferation Assessment for the High-Throughput Transcriptomics (HTTr) Platform, Harrill Lab (AID 2284012).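 Further: cells exposed to compound for six hours; intended direction is loss of nuclei count meaning fewer cells.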 In a few lines:
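Cell count served as viability reporter: loss of Hoechst-stained nuclei, counted by high content imaging, marks decreased growth or survival. Exposure was 6 h in MCF-7 cells across eight concentrations, with DMSO as baseline.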

Assay [11] is described as follows: ACEA_ER_AUC_viability: ACEA Biosciences xCELLigence Real-Time Cell Analysis on Estrogen Receptor Agonism for Viability (AID 2283782).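 Further: hit means loss of impedance signal meaning reduced cell growth or viability.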 In a few lines: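 Continuous-exposure impedance cell analysis uses T-47D cells in charcoal-stripped serum, eight 1:4 dilutions topping at 100 uM final, biological duplicate. Area under the growth curve at 80 h is fitted against DMSO baseline.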

Molecules are shown by their SMILES. Inconclusive results are not listed. The source made the active and inactive calls. How the source made its calls, unless noted: active means hit-call score of the fitted dose curve at least 0.9, where 1 is the maximum; inconclusive means response in the unintended direction; inactive means score below 0.9. Where a SMILES comes first, the peptide text is derived from it. Bridges are numbered along the chain shown (N, C = ends). [ ]: non-standard residue; d: D form. Orn = NCCC[C@H](N)C(=O)O; Mpa = O=C(O)CCS

Chain of Cellular tumor antigen p53 (Homo sapiens) (P04637 whole entry, looked up): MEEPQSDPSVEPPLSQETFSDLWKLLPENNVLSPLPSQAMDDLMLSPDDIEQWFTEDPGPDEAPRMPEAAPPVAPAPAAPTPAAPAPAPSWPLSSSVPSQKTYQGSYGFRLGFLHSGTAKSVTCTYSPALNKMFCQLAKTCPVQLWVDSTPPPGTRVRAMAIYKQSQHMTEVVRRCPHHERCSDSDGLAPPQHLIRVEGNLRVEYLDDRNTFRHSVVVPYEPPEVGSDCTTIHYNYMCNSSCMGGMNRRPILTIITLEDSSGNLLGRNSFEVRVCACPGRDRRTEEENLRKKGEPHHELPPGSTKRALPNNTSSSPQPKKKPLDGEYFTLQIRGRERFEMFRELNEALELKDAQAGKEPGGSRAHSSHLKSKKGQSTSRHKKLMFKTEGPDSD

As to `c1cnccn1`, the result in assay [1], in [2], in [3], in [4] and in assay [5] was inactive.
`NC(=O)COCCN1CCN(C(c2ccccc2)c2ccc(Cl)cc2)CC1` (stereo unspecified): the call in assay [1], in assay [2], in assay [3], in assay [6], in assay [5] and in assay [7] was inactive.
In the case of `O=C(O)c1ccccc1S`, the molecule was classed as inactive in [1], in [2], in assay [3] and in assay [4].
For `CC[C@H]1OC(=O)[C@H](C)[C@@H](O[C@H]2C[C@@](C)(OC)[C@@H](O)[C@H](C)O2)[C@H](C)[C@@H](O[C@@H]2O[C@H](C)C[C@H](N(C)C)[C@H]2O)[C@](C)(O)C[C@@H](C)CN(C)[C@H](C)[C@@H](O)[C@]1(C)O`, the call in assay [1], in assay [2], in [3], in assay [6], in [5] and in assay [7] was inactive.
As to `CCOC(=O)c1ccc(NC(=O)CN2CCCCC2)cc1`, the call in [1], in [2], in assay [3], in [4] and in [5] was inactive.
For the molecule `CCN(CC)Cc1cc(Nc2ccnc3cc(Cl)ccc23)ccc1O`, the result in assay [1], in assay [2], in assay [3], in [6], in assay [5] and in [7] was inactive.
In the case of `O=C(Nc1ccccc1)Nc1ccccc1`, the molecule was classed as inactive in assay [1], in [2], in assay [3], in [6] and in assay [5].
Turning to `Oc1ccc2c(c1)OCO2`, the result in [1], in [2], in assay [3], in [6], in assay [5] and in [7] was inactive.
Consider `CCN1CCN(c2cc(-c3ccc(F)cc3)c3c(n2)CCCCCC3)CC1`, for which the outcome in [1], in [2], in assay [3], in assay [6], in assay [5] and in assay [7] was inactive.
`O=C(NCCNCC(O)COc1ccc(O)cc1)N1CCOCC1` (stereo unspecified): the call in assay [1], in assay [2], in assay [3], in assay [4], in [5] and in assay [7] was inactive.
`CCOc1ccc(C[C@H]2NC(=O)CCSSC[C@@H](C(=O)N3CCC[C@H]3C(=O)N[C@@H](CCCN)C(=O)NCC(N)=O)NC(=O)[C@H](CC(N)=O)NC(=O)[C@H]([C@@H](C)O)NC(=O)[C@H]([C@@H](C)CC)NC2=O)cc1` ([Mpa][dY](Et)ITNCP[Orn]G-NH2; disulfide 1-6): the molecule was called inactive in [1], in assay [2], in assay [3], in assay [6], in assay [5] and in assay [7].
Take `CCN1CCC[C@H]1CNC(=O)c1cc(S(N)(=O)=O)ccc1OC`: the result in assay [1], in assay [2], in [3], in assay [6], in assay [5] and in [7] was inactive.
Consider `CCCCCCCCCCCCOC(=O)c1ccc(O)cc1`, for which the molecule was classed as inactive in [1], in assay [2], in assay [3], in assay [4], in assay [5] and in assay [7].
For the molecule `O=c1cc[nH]c(=O)[nH]1`, the call in assay [1], in assay [2], in assay [3], in assay [6], in [5] and in [7] was inactive.
Turning to `CC(C)Cc1ccc([C@@H](C)C(=O)NS(C)(=O)=O)cc1`, the call in assay [1], in assay [2], in assay [3], in assay [4] and in assay [5] was inactive.
In the case of `OC[C@H](Cc1cccc(O)c1)[C@H](CO)Cc1cccc(O)c1`, the result in [1], in assay [2], in [3], in assay [6] and in [5] was inactive.
As a reminder, the AC50 is the concentration giving half of the maximal activity seen. As for `CNCCC=C1c2ccccc2CCc2ccccc21`, the call in assay [1], in assay [2], in [3], in assay [5] and in assay [7] was inactive. In addition, the AC50 in assay [6] is 35.8 µM (active).
For `CNCC(O)c1ccc(OC(=O)C(C)(C)C)c(OC(=O)C(C)(C)C)c1` (stereo unspecified), the outcome in assay [1], in assay [2], in [3], in assay [6], in assay [5] and in [7] was inactive.
Consider `COc1cc(-c2ccc(=O)[nH]n2)ccc1OC(F)F`, for which the call in assay [1], in assay [2], in assay [3], in assay [5] and in [7] was inactive.
As to `CC1(C)C(O)C(C)(C)C1O` (stereo unspecified), the molecule was called inactive in [1], in assay [2], in assay [3], in assay [4], in [5] and in assay [7].
Consider `CCN(CC)CCNC(=O)c1ccc(NS(C)(=O)=O)cc1`, for which the outcome in assay [1], in assay [2], in assay [3] and in assay [5] was inactive.
For `S=c1nccc[nH]1`, the outcome in [1], in assay [2], in assay [3], in assay [4], in assay [5] and in [7] was inactive.
`O=C1c2ccccc2S(=O)(=O)N1CCCCN1CCN(c2ncccn2)CC1`: the outcome in assay [1], in [2], in assay [3] and in assay [5] was inactive.
Regarding `CO/N=C(\C(=O)N[C@@H]1C(=O)N2C(C(=O)OCOC(=O)C(C)(C)C)=C(/C=C\c3scnc3C)CS[C@H]12)c1csc(N)n1`, the outcome in assay [1], in assay [2], in assay [3], in [4] and in [7] was inactive.
On to `O=C(OC1C[C@H]2CC[C@@H](C1)[N+]21CCCC1)C(O)(c1ccccc1)c1ccccc1` (stereo partly specified), for which the molecule was classed as inactive in assay [1], in assay [2], in assay [3] and in assay [7].
As to `C[N+](C)(C)CCOC(N)=O`, the result in [1], in assay [2], in assay [3], in assay [4], in [5] and in assay [7] was inactive.
In the case of `Cl[Si](Cl)(c1ccccc1)c1ccccc1`, the result in assay [1], in assay [2], in [3] and in assay [5] was inactive.
For `Nc1ccc2cc(S(=O)(=O)O)cc(O)c2c1`, the call in assay [1], in [2], in assay [3], in assay [4] and in assay [7] was inactive.
Regarding `CC(C)CCC[C@@H](C)[C@H]1CC[C@H]2[C@@H]3CC=C4C[C@@H](O)CC[C@]4(C)[C@H]3CC[C@]12C`, the molecule was called inactive in [1], in assay [2], in assay [3], in assay [4] and in [7].
For the molecule `C=C(C)C1CCC(C)(O)CC1` (stereo unspecified), the outcome in assay [1], in assay [2], in [3], in [4], in assay [5] and in assay [7] was inactive. Further, the outcome in [8], in [9] and in [10] was inactive.
For `C=CC1=C(C(=O)O)N2C(=O)[C@@H](NC(=O)C(=NOCC(=O)O)c3csc(N)n3)[C@H]2SC1`, the result in assay [1], in assay [2], in assay [3], in [4] and in assay [7] was inactive.
For `CC1(C)CCC(NC(=O)[C@@H](N)CCC(=O)O)CC1`, the call in [1], in assay [2], in [3], in assay [4] and in assay [7] was inactive.
Consider `CC(C)(C)OC=O`, for which the outcome in assay [1], in assay [2], in assay [3], in assay [4], in assay [5] and in assay [7] was inactive.
Take `CCCOCCOCCO`: the molecule was called inactive in [1], in assay [2], in assay [3], in assay [4] and in assay [7].
As for `CN(C)CCCNCCC#N`, the outcome in assay [1], in assay [2], in [3], in assay [5], in [7] and in assay [11] was inactive.
